Structures can show the parent of a compound that is named as a salt. Among all 1,700 compounds or so, about 15 (0.9%) showed activity.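 How the source made its calls: active = infection cut by 80% or more with cell growth above 90% in both runs; inactive = the rest.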 Only a selection was taken, and actives are over-represented in it overall.
Each compound was assayed on HSV-1 strain 17 YFP-ICP4 in A549 (assay: HSV-1 infection relative to DMSO (ICP4-YFP per H2B-RFP signal); higher = more viral infection (less antiviral activity), active = hit call of the paper). Details: 10 µM; 48 h; MOI: 0.1.
Description: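 Selleck FDA-approved library (L1300) screened in duplicate at 10 µM on A549 H2B-mRuby cells in 384-well plates, infected with HSV-1 strain 17 YFP-ICP4 at MOI 0.1 one hour before drug addition. Imaged after 2 days at 37°C. Cell growth (H2B-RFP) and infection (ICP4-YFP) are expressed as % of DMSO-treated wells. Hits: growth >90% and infection <20% of DMSO.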

SMILES	HSV-1 infection
Nc1ccc(S(=O)(=O)Nc2cncc(Cl)n2)cc1 [Sulfalozine sodium]	105% (inactive)
C=C[C@]1(C)C[C@@H](OC(=O)CS[C@@H]2C[C@H]3CC[C@@H](C2)N3C)[C@]2(C)[C@H](C)CC[C@]3(CCC(=O)[C@H]32)[C@@H](C)[C@@H]1O [Retapamulin]	32.7% (inactive)
COc1cccc(-c2c(C)n(Cc3c(F)cccc3C(F)(F)F)c(=O)n(C[C@H](NCCCC(=O)O)c3ccccc3)c2=O)c1F [Elagolix Sodium]	109% (inactive)
OC(c1ccccc1)(c1ccccc1)C12CC[N+](CCOCc3ccccc3)(CC1)CC2 [Umeclidinium bromide]	100% (inactive)
CC1CNc2c(cccc2S(=O)(=O)N[C@@H](CCCNC(=N)N)C(=O)N2CC[C@@H](C)C[C@@H]2C(=O)O)C1 (stereo partly specified) [Argatroban Monohydrate]	97.4% (inactive)
CC1CNc2c(cccc2S(=O)(=O)N[C@@H](CCCNC(=N)N)C(=O)N2CC[C@@H](C)C[C@@H]2C(=O)O)C1 (stereo partly specified) [Argatroban]	99.1% (inactive)
Cc1c(O)cccc1C(=O)N[C@@H](CSc1ccccc1)[C@H](O)CN1C[C@H]2CCCC[C@H]2C[C@H]1C(=O)NC(C)(C)C [Nelfinavir Mesylate]	9.57% (active)
Cc1c(C(C)C)c(=O)n(-c2ccccc2)n1C [Propyphenazone (4-Isopropylantipyrine)]	98.5% (inactive)
CCCCCCC(=O)O[C@H]1CC[C@H]2[C@@H]3CCC4=CC(=O)CC[C@]4(C)[C@H]3CC[C@]12C [Testosterone Enanthate]	66.7% (inactive)
C=C[C@@H]1C[C@]1(NC(=O)[C@@H]1C[C@@H]2CN1C(=O)[C@H](C(C)(C)C)NC(=O)O[C@@H]1C[C@H]1CCCCCc1nc3ccc(OC)cc3nc1O2)C(=O)NS(=O)(=O)C1CC1 [Grazoprevir]	119% (inactive)
CCCCCCCCCCCCC[N+](C)(C)Cc1ccccc1 [Benzalkonium chloride]	65.3% (inactive)
NC(=O)[C@@H](CCC(F)(F)F)N(Cc1ccc(-c2ncon2)cc1F)S(=O)(=O)c1ccc(Cl)cc1	95.4% (inactive)
CCNC(=O)[C@@H]1CCCN1C(=O)[C@H](CCCN=C(N)N)NC(=O)[C@H](CC(C)C)NC(=O)[C@@H](C)NC(=O)[C@H](Cc1ccc(O)cc1)NC(=O)[C@H](CO)NC(=O)[C@H](Cc1c[nH]c2ccccc12)NC(=O)[C@H](Cc1cnc[nH]1)NC(=O)[C@@H]1CCC(=O)N1 [Alarelin Acetate]	90.9% (inactive)
CC1=C(C(=O)OC(C)C)C(c2cccc([N+](=O)[O-])c2)C(C(=O)OC2CN(C(c3ccccc3)c3ccccc3)C2)=C(N)N1 (stereo unspecified) [Azelnidipine]	121% (inactive)
O=C1/C(=C2\Nc3ccc(S(=O)(=O)O)cc3C2=O)Nc2ccc(S(=O)(=O)O)cc21 [Indigo carmine]	101% (inactive)
C[C@@H](O)[C@H]1C(=O)N2C(C(=O)O)=C(S[C@@H]3CN[C@H](C(=O)Nc4cccc(C(=O)O)c4)C3)[C@H](C)[C@H]12 [Ertapenem sodium]	109% (inactive)
CCC[C@@H]1C[C@@H](C(=O)N[C@@H]([C@H]2O[C@H](SC)[C@H](O)[C@@H](O)[C@H]2O)[C@@H](C)O)N(C)C1 [Lincomycin Hydrochloride Monohydrate]	86.4% (inactive)
CCC[C@@H]1C[C@@H](C(=O)N[C@@H]([C@H]2O[C@H](SC)[C@H](O)[C@@H](O)[C@H]2O)[C@@H](C)O)N(C)C1 [Lincomycin HCl]	15.9% (active)
CCC[C@@H]1C[C@@H](C(=O)N[C@@H]([C@H]2O[C@H](SC)[C@H](O)[C@@H](O)[C@H]2O)[C@H](C)Cl)N(C)C1 [Clindamycin]	83.9% (inactive)
CCC[C@@H]1C[C@@H](C(=O)N[C@@H]([C@H]2O[C@H](SC)[C@H](OP(=O)(O)O)[C@@H](O)[C@H]2O)[C@H](C)Cl)N(C)C1 [Clindamycin Phosphate]	125% (inactive)
CCC[C@@H]1C[C@@H](C(=O)N[C@@H]([C@H]2O[C@H](SC)[C@H](O)[C@@H](O)[C@H]2O)[C@H](C)Cl)N(C)C1 [Clindamycin HCl]	87.2% (inactive)
CC(C)C(Br)C(=O)NC(N)=O (stereo unspecified) [Bromisoval]	117% (inactive)
N#Cc1ccc(Oc2ccc3c(c2)COB3O)cc1 [Crisaborole (AN2728)]	95.1% (inactive)
CNC(C)Cc1ccccc1OC (stereo unspecified) [Methoxyphenamine Hydrochloride]	110% (inactive)
Nc1nc(CC(=O)Nc2ccc(CCNC[C@H](O)c3ccccc3)cc2)cs1 [Mirabegron]	104% (inactive)
O=C(O)CCn1c2c(c3ccccc31)C[C@H](NS(=O)(=O)c1ccc(F)cc1)CC2 [Ramatroban]	96.2% (inactive)

SMILES	HSV-1 infection
O=C(NC[C@H](O)CO)c1ccncc1Nc1ccc(I)cc1F	34.8% (inactive)
CC[C@H](C)[C@@H]1NC(=O)[C@H](Cc2ccc(O)cc2)NC(=O)[C@@H](N)CSSC[C@@H](C(=O)N2CCC[C@H]2C(=O)N[C@@H](CC(C)C)C(=O)NCC(N)=O)NC(=O)[C@H](CC(N)=O)NC(=O)[C@H](CCC(N)=O)NC1=O [Oxytocin (Syntocinon)]	82.7% (inactive)
CCS(=O)(=O)N1CCN(c2ccc(Nc3ncc(C(N)=O)c(NC4CC4)n3)cc2)CC1	25.3% (inactive)
CC(C)C[C@H](NC(=O)CNC(=O)[C@H](Cc1ccc(O)cc1)NC(=O)[C@H](CO)NC(=O)[C@H](Cc1c[nH]c2ccccc12)NC(=O)[C@H](Cc1cnc[nH]1)NC(=O)[C@@H]1CCC(=O)N1)C(=O)N[C@@H](CCCNC(=N)N)C(=O)N1CCC[C@H]1C(=O)NCC(N)=O [Gonadorelin Acetate]	117% (inactive)
NCC(=O)O [Glycine]	95.8% (inactive)
CCCN(CCc1cccs1)[C@H]1CCc2c(O)cccc2C1 [Rotigotine]	27.9% (inactive)
CCCCCCCN(CC)CCCC(O)c1ccc(NS(C)(=O)=O)cc1 (stereo unspecified) [Ibutilide Fumarate]	84.3% (inactive)
O.O.O.O=C([O-])C1[O][Sb]2[O]C(=O)C([O]2)C(C(=O)[O-])[O][Sb]2[O]C(=O)C1[O]2.[K+].[K+] (stereo unspecified) [Antimonyl potassium tartrate trihydrate]	80.2% (inactive)
COC(=O)C1=C(C#N)NC(C)=C(C(=O)OC(C)C)C1c1cccc([N+](=O)[O-])c1 (stereo unspecified) [Nilvadipine]	95.1% (inactive)
Cc1onc(-c2c(F)cccc2Cl)c1C(=O)N[C@@H]1C(=O)N2[C@@H]1SC(C)(C)[C@@H]2C(=O)O [Flucloxacillin sodium]	114% (inactive)
O=C(Nc1cccc2c(=O)cc(-c3nnn[nH]3)oc12)c1ccc(OCCCCc2ccccc2)cc1 [Pranlukast]	79.1% (inactive)
OB1OCc2cc(F)ccc21 [Tavaborole (AN-2690)]	115% (inactive)
CCOc1cc(N)c(Cl)cc1C(=O)NCC1CN(Cc2ccc(F)cc2)CCO1 (stereo unspecified) [Mosapride]	97.6% (inactive)
CCOc1cc(N)c(Cl)cc1C(=O)NCC1CN(Cc2ccc(F)cc2)CCO1 (stereo unspecified) [Mosapride Citrate]	96.7% (inactive)
C[N+]1(C)[C@@H]2C[C@@H](OC(=O)C(O)(c3cccs3)c3cccs3)C[C@H]1[C@@H]1O[C@@H]12 [Tiotropium Bromide hydrate]	100% (inactive)
CCOCCn1c(C2CCN(CCc3ccc(C(C)(C)C(=O)O)cc3)CC2)nc2ccccc21 [Bilastine]	107% (inactive)
CC1(C)S[C@@H]2[C@H](NC(=O)Cc3ccccc3)C(=O)N2[C@H]1C(=O)O.CCN(CC)CCOC(=O)c1ccc(N)cc1 [Penicillin G Procaine]	120% (inactive)
Cc1cncc(CN2CCC(=C3c4ccc(Cl)cc4CCc4cccnc43)CC2)c1 [Rupatadine Fumarate]	108% (inactive)
CO[C@H]1O[C@H](COS(=O)(=O)O)[C@@H](O[C@@H]2O[C@@H](C(=O)O)[C@@H](O[C@H]3O[C@H](COS(=O)(=O)O)[C@@H](O[C@@H]4O[C@H](C(=O)O)[C@@H](O[C@H]5O[C@H](COS(=O)(=O)O)[C@@H](O)[C@H](O)[C@H]5NS(=O)(=O)O)[C@H](O)[C@H]4O)[C@H](OS(=O)(=O)O)[C@H]3NS(=O)(=O)O)[C@H](O)[C@H]2OS(=O)(=O)O)[C@H](O)[C@H]1NS(=O)(=O)O [Fondaparinux Sodium]	104% (inactive)
O=c1c(-n2ccnn2)c[nH]n1-c1cc(N2CCOCC2)ncn1 [Molidustat (BAY 85-3934)]	81.4% (inactive)
CC(C)OC(=O)OCOP(=O)(CO[C@H](C)Cn1cnc2c(N)ncnc21)OCOC(=O)OC(C)C [Tenofovir Disoproxil Fumarate]	86.9% (inactive)
CC(C)OC(=O)[C@H](C)N[P@](=O)(OC[C@H]1O[C@@H](n2ccc(=O)[nH]c2=O)[C@](C)(F)[C@@H]1O)Oc1ccccc1 [Sofosbuvir (PSI-7977, GS-7977)]	105% (inactive)
CC(C)OC(=O)[C@H](C)N[P@](=O)(CO[C@H](C)Cn1cnc2c(N)ncnc21)Oc1ccccc1 [Tenofovir Alafenamide (GS-7340)]	2.77% (active)
CCN(C(=O)c1c(O)c2c(Cl)cccc2n(C)c1=O)c1ccccc1 [Laquinimod]	117% (inactive)
CC(=O)Nc1cccc(-n2c(=O)n(C3CC3)c(=O)c3c(Nc4ccc(I)cc4F)n(C)c(=O)c(C)c32)c1	43.8% (inactive)

From the supplement of paper PMC11537057
